The nature of experiment [1]: Dual reporter qHTS for antagonist of Pregnane X Receptor (hPXR) against the NCATS DSHEA and TCM libraries: Fluorescence Readout (AID 1920061). Note: 0% is about no effect. The method in brief:
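Antagonist mode: rifampicin 2 uM final co-added with compounds to hPXR-LucHepG2 cells for 24 h at 37C. Viability by CellTiter-Fluor, Ex/Em 405/540 nm, 1 h; reporter by ONE-Glo luminescence.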
For orientation: In qHTS, concentration-response curves come from the screen itself.

Experiment [2] in a line: qHTS drug screen for cell cycle checkpoint inhibitors in PARPi-resistant BRCA-mutant ovarian cancer cell lines. (AID 1963452; calls by dose curve; note: potency is the fitted concentration of half-maximal effect). The following applies: PEO1/OlaR viability, CellTiter-Glo luminescence, 96 h; for Z-AUC: stronger effect = lower value. The method in brief:
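PEO1, PEO4 and PEO1/OlaR ovarian cancer cells, 600 per well, exposed 96 h at 37C to a dilution series. Viability read by CellTiter-Glo luminescence, normalized to DMSO and empty wells; activity summarized as Z-AUC.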

Experiment [3] can be described thus: qHTS for identification of novel therapeutic agents for treatment of microphthalmiaassociated transcription factor (MiT) renal cell carcinoma (RCC) (AID 1963991). The following applies: CellTiter-Glo, 48 h, stronger effect = lower value. The method in brief: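 Three TFE3-fusion RCC cell lines (UOK109, UOK124, UOK145), 500 cells/well, were exposed to the 1912-compound MIPE 4.0 library for 48 hours at 37 C. Viability was read by CellTiter-Glo luminescence, normalised to DMSO (100%) and empty wells (0%), with 11-concentration curve fits.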

Experiment [4] is described as follows: qHTS profiling for inhibitors of Plasmodium falciparum proliferation (AID 504749).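 For activity, negative = inhibition: 0% = DMSO vehicle and full inhibition = artemisinin control.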 For all read-outs here: nearly all actives have a fitted effect of over 60% in size. Note: potency is the fitted concentration of half-maximal effect. The settings on record: P. falciparum in erythrocytes, SYBR Green DNA, 72 h; for activity, negative = inhibition: at 28.7 µM (top of the series). An outline of the steps:
(§1)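 Parasite proliferation within erythrocytes, 72 h exposure. Endpoint: SYBR Green I fluorescence after overnight lysis at room temperature. Controls: 0.29 uM artemisinin, DMSO.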

The next experiment concerns 3D7. The experiment is described as above. The following applies: P. falciparum in erythrocytes, SYBR Green DNA, 72 h; series mostly up to 28.7 µM. An outline of the steps:
as §1

In a further experiment the test system is 7G8. The experiment is described as above. The following applies: P. falciparum in erythrocytes, SYBR Green DNA, 72 h; series mostly up to 28.7 µM. An outline of the steps:
as §1

The subject of the next experiment is AA1029. Described as above. The following applies: P. falciparum in erythrocytes, SYBR Green DNA, 72 h; series mostly up to 28.7 µM. The method in brief:
as §1

A further experiment has as its system AS120. The description is as above. The settings on record: P. falciparum in erythrocytes, SYBR Green DNA, 72 h; series mostly up to 28.7 µM. An outline of the steps:
as §1

For the next experiment, the system named is ATS189. The description is as above. The settings on record: P. falciparum in erythrocytes, SYBR Green DNA, 72 h; series mostly up to 28.7 µM. The method in brief:
as §1

A further experiment deals with ATS95. The description is as above. The settings on record: P. falciparum in erythrocytes, SYBR Green DNA, 72 h; series mostly up to 28.7 µM. The method in brief:
as §1

Another experiment relates to C2A. The experiment is described as above. The settings on record: P. falciparum in erythrocytes, SYBR Green DNA, 72 h; series mostly up to 28.7 µM. The method in brief:
as §1

For a further experiment, the system named is CP185. Described as above. The following applies: P. falciparum in erythrocytes, SYBR Green DNA, 72 h; series mostly up to 28.7 µM. The method in brief:
as §1

The subject of another experiment is CP191. The description is as above. The following applies: P. falciparum in erythrocytes, SYBR Green DNA, 72 h; series mostly up to 28.7 µM. The method in brief: as §1
In a further experiment the test system is CP192. The description is as above. The settings on record: P. falciparum in erythrocytes, SYBR Green DNA, 72 h; series mostly up to 28.7 µM. An outline of the steps:
as §1

The subject of another experiment is CP194. Described as above. The following applies: P. falciparum in erythrocytes, SYBR Green DNA, 72 h; series mostly up to 28.7 µM. An outline of the steps: as §1
A further experiment deals with CP201. The description is as above. The following applies: P. falciparum in erythrocytes, SYBR Green DNA, 72 h; series mostly up to 28.7 µM. The method in brief:
as §1

A further experiment concerns CP211. The experiment is described as above. The settings on record: P. falciparum in erythrocytes, SYBR Green DNA, 72 h; series mostly up to 28.7 µM. The method in brief: as §1
A further experiment deals with CP215. Described as above. The settings on record: P. falciparum in erythrocytes, SYBR Green DNA, 72 h; series mostly up to 28.7 µM. The method in brief:
as §1

The test system of the next experiment is CP217. The experiment is described as above. The settings on record: P. falciparum in erythrocytes, SYBR Green DNA, 72 h; series mostly up to 28.7 µM. The method in brief:
as §1

[5] abbreviates: TFE3-RCC UOK109 viability, measured here: UOK109 Z-AUC.
[6] abbreviates: TFE3-RCC viability, measured here: UOK124 Z-AUC.
The mark [7] stands for this setting: TFE3-RCC viability, measured here: UOK145 Z-AUC.
[8] abbreviates: measured here: PEO1 parental Z-AUC.

Records with an inconclusive call do not appear. Calls of active or inactive are those of the source. Unless noted, calls come from the whole dose curve; as a rule, active = well fitted curve in the direction sought with a large enough effect; inconclusive = small, poorly fitted or top-dose-only effect, or another doubt; inactive = no such curve, though single readings can be large; an effect the other way counts as inactive or inconclusive.

For `Cc1cc(O)c2c(c1)C(=O)c1cc(O)cc(O)c1C2=O`, the compound was called inactive in experiment [1].

`CCN(CC)CCOc1ccc(Nc2ncc3cc(-c4c(Cl)cccc4Cl)c(=O)n(C)c3n2)cc1`: the Potency in experiment [2] was 155 nM (active).

With `CCOC(=O)C1=C[C@@H](OC(CC)CC)[C@H](NC(C)=O)[C@@H](N)C1`, the z-score worked out at 0.372 in experiment [3] (setting [5]), 0.178 in experiment [3] (setting [6]) and 0.414 in [3] (setting [7]).

Consider `CCCCN(CCCC)CCC(O)c1cc2c(Cl)cc(Cl)cc2c2cc(C(F)(F)F)ccc12` (stereo not given), for which the figures for the Z-AUC in [2], in experiment [2] (setting [8]) and in [2] (measured here: PEO4 Z-AUC) were -0.995 (inactive), -1.16 and -0.882, respectively. Also, the z-score in experiment [3] (setting [5]) is 0.318; in experiment [3] (setting [6]), 0.539; in experiment [3] (setting [7]), 0.552. The Potency in [4] (parasite line A) is 7.9 nM (active); in experiment [4] (parasite line B), 5.6 nM (active); in the experiment on 3D7, 3.2 nM (active); in the experiment on 7G8, 1.1 nM (active); with AA1029, 6.3 nM (active); in the experiment on AS120 it was 5.6 nM (active). Moreover, the Potency in the experiment on ATS189 is 5.6 nM (active); in the experiment on ATS95, 7.9 nM (active); in the experiment with C2A it was 25.1 nM (active); with CP185, 28.2 nM (active); with CP191 it was 12.6 nM (active); with CP192, 10.2 nM (active). In addition, the Potency in the experiment with CP194 was 32.2 nM (active); with CP201, 51 nM (active); with CP211, 64.2 nM (active); in the experiment with CP215, 28.7 nM (active); with CP217, 12.6 nM (active).

`CC(=O)Nc1ccc(O)cc1`: the Z-AUC is 0.911 (inactive) in experiment [2], 0.308 in experiment [2] (setting [8]) and 0.415 in [2] (measured here: PEO4 Z-AUC). Also, the z-score stood at 1.26 in experiment [3] (setting [5]), 0.904 in experiment [3] (setting [6]) and 0.696 in [3] (setting [7]).

Consider `O=C(O)c1cc(=O)c2c(OCC(O)COc3cccc4oc(C(=O)O)cc(=O)c34)cccc2o1`, for which the results for the Z-AUC in experiment [2], in [2] (setting [8]) and in experiment [2] (measured here: PEO4 Z-AUC) were 1.18 (inactive), 1.06 and 1, respectively. Also, the z-score in experiment [3] (setting [5]) was 0.209; in [3] (setting [6]), 0.177; in experiment [3] (setting [7]), -0.326. The results for the activity, negative = inhibition in experiment [4] (parasite line A) and in experiment [4] (parasite line B) were 8.12% (inactive) and 15.8% (inactive), respectively. Besides, the Potency entry in the experiment with 3D7, in the experiment with 7G8, in the experiment with AA1029, in the experiment with AS120, with ATS189 and with ATS95 was “inactive” in each case. Further, the Potency entry with C2A, in the experiment on CP185, in the experiment with CP191, with CP192, in the experiment with CP194 and with CP201 was “inactive” in each case. Also, the Potency result in the experiment with CP211, in the experiment on CP215 and in the experiment with CP217 was “inactive” each time.

For the compound `Cc1c(OCC(F)(F)F)ccnc1CS(=O)c1nc2ccccc2[nH]1` (stereo not given), the Z-AUC is 1.49 (inactive) in experiment [2], 0.689 in [2] (setting [8]) and 0.798 in [2] (measured here: PEO4 Z-AUC). In addition, the z-score in [3] (setting [5]) was found to be 0.51; in experiment [3] (setting [6]) it was 0.775; in [3] (setting [7]), 0.275. In addition, the activity, negative = inhibition in experiment [4] (parasite line A) is -19.3% (inactive); in experiment [4] (parasite line B) it was -5.11% (inactive). Besides, the Potency entry in the experiment with 3D7, with AA1029, in the experiment with AS120, in the experiment on ATS189, in the experiment on ATS95 and in the experiment with C2A was “inactive” throughout. For the same compound, the Potency entry with CP185, with CP191, with CP192, in the experiment with CP194, in the experiment on CP201 and in the experiment with CP211 was “inactive” each time. The Potency entry in the experiment on CP215 and in the experiment on CP217 was “inactive” throughout.

As to `Cc1ccc(C(=O)c2cc(O)c(O)c([N+](=O)[O-])c2)cc1`, the Z-AUC in experiment [2] is -0.393 (inactive); in experiment [2] (setting [8]), -0.655; in [2] (measured here: PEO4 Z-AUC), -0.817. Besides, the z-score in experiment [3] (setting [5]) turned out to be 0.222; in experiment [3] (setting [6]), 0.88; in [3] (setting [7]), 0.533.

Regarding `COCCCOc1ccnc(CS(=O)c2nc3ccccc3[nH]2)c1C` (stereo not given), the Z-AUC was -0.249 (inactive) in experiment [2], -0.578 in [2] (setting [8]) and -0.176 in experiment [2] (measured here: PEO4 Z-AUC). Also, the figures for the z-score in experiment [3] (setting [5]), in experiment [3] (setting [6]) and in experiment [3] (setting [7]) were 0.673, 0.741 and 0.739, respectively. Besides, the values for the activity, negative = inhibition in experiment [4] (parasite line A) and in experiment [4] (parasite line B) were -29% (inactive) and -20.3% (inactive), respectively. Besides, the Potency entry in the experiment with 3D7, in the experiment with AA1029, in the experiment on AS120, in the experiment on ATS189, with ATS95 and with C2A was “inactive” each time. Further, the Potency result in the experiment on CP185, with CP192, with CP201, with CP211, in the experiment on CP215 and in the experiment on CP217 was “inactive” throughout.

The record behind these values is PubChem BioAssay (NCATS).
